The values below come from PubChem BioAssay (Tox21).

“And” between values parts separate entries of the source, which are not always exact repeats. Identical values can stand only once. Records with an inconclusive call do not appear. Values without a mark were called inactive. The source made the active and inactive calls. The call rests on the fitted dose curve.
On the % scale 0 is the no-effect control and ±100 the full control effect; potency means the concentration at half of the fitted maximal effect.

Chain of Beta-2 adrenergic receptor (Homo sapiens) (P07550 whole entry, looked up): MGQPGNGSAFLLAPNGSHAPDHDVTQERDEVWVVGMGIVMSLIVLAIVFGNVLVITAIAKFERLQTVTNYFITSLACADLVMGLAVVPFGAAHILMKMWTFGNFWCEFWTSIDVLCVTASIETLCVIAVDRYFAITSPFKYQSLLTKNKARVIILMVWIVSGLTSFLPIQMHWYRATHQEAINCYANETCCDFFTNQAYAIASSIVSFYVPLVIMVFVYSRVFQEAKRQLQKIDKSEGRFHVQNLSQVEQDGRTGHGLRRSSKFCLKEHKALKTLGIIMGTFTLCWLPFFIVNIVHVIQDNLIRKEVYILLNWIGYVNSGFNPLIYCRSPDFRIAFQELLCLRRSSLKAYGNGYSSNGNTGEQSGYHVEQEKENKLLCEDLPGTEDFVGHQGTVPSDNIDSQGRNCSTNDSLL

This test concerns the target Beta-2 adrenergic receptor (Homo sapiens) (UniProt P07550). Nature of the test: Adrenergic beta2 receptor (ADRB2) small molecule antagonists, cell-based qHTS assay (AID 1963592). Further: nearly all actives have a fitted effect of over 50% in size. The following applies: CHO-ADRB2 cells, isoproterenol-stimulated cAMP HTRF ratio, 0.5 h; series mostly up to 92.4 µM; activity change, negative = inhibition: at the top concentration. An excerpt:
U.S. Tox21 Program National Center for Advancing Translational Sciences [NCATS] Division of Preclinical Innovation [DPI] U.S. Environmental Protection Agency [EPA] National Institutes of Environmental Health Sciences [NIEHS] National Toxicology Program [NTP] U.S. Food and Drug Administration [FDA] Tox21 Assay Overview: Beta adrenergic receptors (Beta-ARs) belong to the G-protein coupled receptor (GPCR) superfamily, includes three subtypes - beta1, beta2, and beta3. Beta1-AR is the predominant receptor subtype expressed in the heart, and beta2-AR is expressed in the kidney, lung, blood vessel and in the heart, and beta3 is found in the adipocytes. Beta1 and 2 ARs couple to Gs protein and elevate cyclic adenosine mono phosphate (cAMP), which activates protein kinase A and leads to the downstream signaling responsible for the physiological actions. Beta-AR agonists or antagonists are the most prescribed therapeutic agents for heart failure and asthma, and these were one of the first target receptors for the rational drug design. Tox21 10K compound library was screened using the cAMP-Gs dynamic assay (Cisbio Bioassays, Shelton, CT) to identify agonists/antagonists of the Gs-coupled human adrenergic, beta2 receptor (ADRB2) in the CHO-ADRB2 cell line (Codex BioSolutions, Inc. Gaithersburg, MD), which stably over-expresses ADRB2. The principle of cAMP-Gs dynamic assay is based on HTRF technology, which facilitates the fluorescence resonance energy transfer (FRET) between donor Europium cryptate and acceptor d2-labeled cAMP. The cAMP generated within cells competes with the red acceptor, d2-labled cAMP, for binding to the monoclonal anti-cAMP-cryptate (Europium donor). An increase in intracellular cAMP leads to the disruption of FRET signal, and the signal is inversely proportional to the cAMP concentration. Propranolol HCl (Sigma-Aldrich, St. Louis, MO) was used as a positive control in the screening.
Tox21 Assay Protocol Summary: CHO-ADRB2 cells were dispensed at 1,000/well in 4uL assay medium into white/solid 1536-well plates (Greiner Bio-One North America Inc., Monroe, NC) using a Multidrop Combi dispenser (ThermoFisher Scientific, Waltham, MA). The assay plates were incubated at 37C and 5% CO2 for an overnight (18-20hr). Then positive control and test compounds dissolved in DMSO were transferred to the assay plates at 23nL using a Pintool station (Wako, San Diego, CA). Following the compound and positive control transfer, 1uL agonist-stimulation mix containing 1nM Isoproterenol HCl, 100uM IBMX and 25uM Ro-20-1724 was added to each well of the assay plates using BioRAPTR Flying Reagent Dispenser (FRD, Beckman Coulter, Brea, CA). The assay plates were incubated at room temperature for 0.5hr. Then 2.5ul each d2-labled cAMP and anti-cAMP-cryptate solutions were added separately to each well of the assay plates using an FRD and the assay plates were incubated at room temperature for 1hr. The fluorescence signal was measured at two different wavelengths (665nm and 615nm) using an Envision plate reader (Perkin Elmer, Shelton, CT). Data were expressed as the ratio of 665 nm/615 nm.
For `CCCCOc1ccc(N)cc1`, the “activity change, negative = inhibition” value is -6.18%.

Take `COc1cc(NC(C)CCCN)c2ncccc2c1` (stereo not given): the “activity change, negative = inhibition” value was -10.2% [at 42.5 µM].

Turning to `CC[C@]1(O)C[C@H]2CN(CCc3c([nH]c4ccccc34)[C@@](C(=O)OC)(c3cc4c(cc3OC)N(C=O)[C@H]3[C@@](O)(C(=O)OC)[C@H](OC(C)=O)[C@]5(CC)C=CCN6CC[C@]43[C@@H]65)C2)C1`, the “activity change, negative = inhibition” value was 0.366% [at 42.5 µM].

`COc1ccc(COC=O)cc1`: the “activity change, negative = inhibition” value is 0.379%.

With `CC(C)c1ccc2ncccc2c1`, the “activity change, negative = inhibition” value is -13.2%.

Turning to `Oc1ccc(C2(c3ccc(O)cc3)CC3CC2C2CCCC32)cc1` (stereo not given), the “activity change, negative = inhibition” value is -28.1%.

Take `CCCCCCCCCC(C)C=O` (stereo not given): the “activity change, negative = inhibition” value was 3.94%.

On to `Cc1ccc(C(=O)C(C)CN2CCCCC2)cc1` (stereo not given), for which the “activity change, negative = inhibition” value was -8.33% [at 42.5 µM].

For `CCOC(=O)[C@H](CCc1ccccc1)N[C@H]1CCc2ccccc2N(CC(=O)O)C1=O`, the Potency is 23.7 µM (active).

For the compound `Cc1c(-c2cccnc2)c2ccccc2n1CCCCC(=O)O`, the “activity change, negative = inhibition” value was -17.2%.

Take `CCN(CC)CCCC(C)Nc1ccnc2cc(Cl)ccc12` (stereo not given): the activity change, negative = inhibition was 0.663% [at 8.39 µM] and -0.0752% [at 19 µM].

For `CCN(Cc1cccnc1)C(=O)c1cccc(Cl)c1[C@]1(C)C(=O)N(Cc2ccc(OC)cc2OC)c2ccc(Cl)cc21`, the “activity change, negative = inhibition” value is -10.3%.

As to `CSc1c(Cl)c(Cl)c(Cl)c(Cl)c1Cl`, the “activity change, negative = inhibition” value was 7.4%.

As to `O=C(Oc1ccccc1)Oc1ccccc1`, the “activity change, negative = inhibition” value is -6.5%.

`O=C(Cl)c1cc(Cl)cc(Cl)c1`: the “activity change, negative = inhibition” value was -11.7%.

Take `CCCCCCC#CC(=O)OC`: the “activity change, negative = inhibition” value was -4.62%.

For the compound `CC(=O)OC(C(=O)c1ccccc1)c1ccccc1` (stereo not given), the “activity change, negative = inhibition” value is -14.6%.

In the case of `CC(=O)c1ccccc1[N+](=O)[O-]`, the “activity change, negative = inhibition” value was -0.133%.

Take `O=c1c2ccccc2oc2ccccc12`: the “activity change, negative = inhibition” value is -2.89%.

Turning to `C/C=C1/C(=O)C[C@H]2[C@@H]3CCC4=CC(=O)CC[C@]4(C)[C@H]3CC[C@]12C`, the “activity change, negative = inhibition” value was 0.468%.

In the case of `C[C@](N)(Cc1ccc(O)cc1)C(=O)O`, the activity change, negative = inhibition was 3.74% [at 8.39 µM].

`Cc1ccc(C(=O)O)cc1[N+](=O)[O-]`: the “activity change, negative = inhibition” value is -15.3%.

`OC[C@H]1O[C@@H](OCCc2ccc(O)cc2)[C@H](O)[C@@H](O)[C@@H]1O`: the “activity change, negative = inhibition” value is 1.96% [at 42.5 µM].

Consider `Cc1nc2sccn2c(=O)c1CCN1CCC(=C(c2ccc(F)cc2)c2ccc(F)cc2)CC1`, for which the “activity change, negative = inhibition” value was -22.6% [at 42.5 µM].

With `Nc1c[n+](N2CCOCC2)no1`, the “activity change, negative = inhibition” value was 4.22% [at 42.5 µM].

With `NNC(=O)CP(=O)(c1ccccc1)c1ccccc1`, the “activity change, negative = inhibition” value is -21.1% [at 42.5 µM].

As to `OCC1CC=CCC1` (stereo not given), the “activity change, negative = inhibition” value is 7.82%.

Take `O=[N+]([O-])c1ccc(O)c2ncccc12`: the “activity change, negative = inhibition” value is 0.435% [at 42.5 µM].

With `OCCOCC#CCOCCO`, the “activity change, negative = inhibition” value is -0.365%.

Turning to `CC(=O)C(=O)CC(C)C`, the “activity change, negative = inhibition” value is 3.86%.

Turning to `CC/C=C\C/C=C\C/C=C\CCCCCCCC(=O)OCC`, the “activity change, negative = inhibition” value was 9.49%.

Regarding `CN1CCC(Nc2ncc3ncnc(Nc4ccc(F)c(Cl)c4)c3n2)CC1`, the “activity change, negative = inhibition” value is -10.9% [at 42.5 µM].

Take `CCCCCCCCCCCCCCCCC(C(=O)O)C(O)(CC(=O)O)C(=O)O` (stereo not given): the “activity change, negative = inhibition” value is 9.87% [at 42.5 µM].

With `Nc1ccn(C2CO[C@H](CO)O2)c(=O)n1` (stereo not given in full), the “activity change, negative = inhibition” value is 1.19% [at 42.5 µM].

For `CCCCCCCCCCCCCCCCN(C)C`, the activity change, negative = inhibition was -8.88% [at 8.39 µM].

For `C[C@H]1[C@H]2CC[C@H]3[C@@H]4CC=C5C[C@@H](N(C)C)CC[C@]5(C)[C@H]4CC[C@]23CN1C`, the “activity change, negative = inhibition” value was -6.75% [at 42.5 µM].

With `CCCCC/C(=C\c1ccccc1)CO`, the “activity change, negative = inhibition” value is -3.49%.

In the case of `CCCCCCCCCCCCCCC`, the “activity change, negative = inhibition” value was 2.29%.

For `OCCOc1cccc(OCCO)c1`, the “activity change, negative = inhibition” value is -0.789%.

Consider `COc1cc(C(C)C)c2c(c1)S(=O)(=O)N(COc1cc(=O)n3cccc(OCCN4CCCCC4)c3n1)C2=O`, for which the activity change, negative = inhibition is 1.57% [at 19 µM].
